Screens deposited in PubChem by University of Pittsburgh Molecular Library Screening Center.
HIV RNase H inh-1 – blocks HIV-1 RNase H cleavage of RNA/DNA duplex; P04585; RT-RNase H RNA/DNA duplex cleavage, fluorescence; inhibition, % at 10 µM; hit rate 1.9% among 65,000; AID 565; in the data active = inhibition above about 50%
HIV RNase H inh-2 – confirmation of HIV-1 reverse transcriptase RNase H inhibitors; inhibition, % at 10 µM; hit rate 39% among 1,000; Recombinant RT RNase H, fluorescent RNA/DNA duplex cleavage; shares compounds with HIV RNase H inh-1; in the data active = inhibition above about 48%; inconclusive = no clear call, values can overlap the other calls
Of the large screens only hits and unclear results are named; the others gave an inactive call (follow-up assays come after a bar, where shown). The entries come from a sample that favours hits as a whole.

O=C(c1cccs1)c1cn(CC(=O)N2CCc3ccccc3C2)c2ccccc12	none
CSc1nc(SCC(=O)NCc2ccco2)c2c3c(sc2n1)CN(C)CC3	none
C=CCn1c(N)c(C(=O)N2CCN(C)CC2)sc1=S	none
COC(=O)C1=C(C)N(c2cccc(Cl)c2)C(=O)C1	none
CC1=C(C)[N+](=O)C2CCCCC2N1[O-] (stereo not given)	none
Cc1ccc(-c2nn3c(C)nnc3s2)cc1NC(=O)c1ccc(Br)o1	none
Cc1ccc(NC(=O)c2c(-c3c(F)cccc3Cl)noc2C)cc1F	none
Cc1nn(-c2ccccc2)c2sc(C(=O)N3CCCCC3)cc12	none
c1ccc(-c2nnc3sc(-c4csc5c4CCCC5)nn23)cc1	HIV RNase H inh-1 69 | HIV RNase H inh-2 inconclusive
O=c1[nH]c(=O)n(Cc2ccco2)c2c1C(C(F)(F)F)(C(F)(F)F)N=C(C1CCCCC1)N2	HIV RNase H inh-1 70 | HIV RNase H inh-2 inactive
CN(CCO)C(=O)CCC(=O)Nc1ccc(S(N)(=O)=O)cc1	none
CC(=O)Nc1c(Cl)n(C(C)=O)c2ccccc12	none
Cc1ccc(N(CC(=O)Nc2cccc(C)c2)S(=O)(=O)c2cccc3nonc23)cc1	HIV RNase H inh-1 66.8 | HIV RNase H inh-2 inactive
COc1ccc(CNC(=O)c2ccc3c(c2)N(C)C(=O)CS3=O)cc1 (stereo not given)	none
CCc1c(C)sc(NC(=O)CC#N)c1C#N	none
COc1ccc(-c2nc(N)nc(C)c2Oc2ccccc2Br)c(O)c1	none
CCOC(=O)N1CCC(NC(=O)Cc2ccc(-n3c(=O)[nH]c4ccccc4c3=O)cc2)CC1	none
Cc1cc(NC(=O)c2cc(C)on2)n(-c2ccccc2)n1	HIV RNase H inh-1 75 | HIV RNase H inh-2 inactive
CCOC(=O)c1cnn(-c2nc3sc4c(c3c(=O)[nH]2)CCCC4)c1N	none
COc1cc(OC)nc(NC(=O)CSc2nc3ccccc3o2)n1	none
CCn1ncc(Br)c1C(=O)Nc1sc2c(c1C(N)=O)CCC2	none
CCOC(=O)c1c(N)sc(C(=O)N2CCCC2)c1C	none
Cn1c(=O)c2c(nc(SCC(=O)N3CCc4ccccc43)n2Cc2ccccc2)n(C)c1=O	none
Cc1oc2cc3c(C(=O)OCCN(C)C)c(C)oc3cc2c1C(=O)OCCN(C)C	none
Cc1ccc(-c2nnn(CC(=O)NCC3COCCO3)n2)o1 (stereo not given)	none
Cc1ccccc1NC(=O)c1c(O)c2cccc3c2n(c1=O)CC3	HIV RNase H inh-1 52.5 | HIV RNase H inh-2 97.3
O=C(NCc1ccccc1)N1CCn2c(nc3ccccc32)C1	none
Cc1cc(C(=O)Nc2sc(C)c(C)c2C#N)no1	none
CCNc1nc(NC(C)(C)C)nc(N(C#N)CC)n1	none
CSc1nc2sc3c(c2c2nnnn12)CCCC3	HIV RNase H inh-1 51.1 | HIV RNase H inh-2 inactive
CCCCN(CC)S(=O)(=O)c1ccc(C(=O)Nc2nnc(-c3ccccc3Cl)o2)cc1	none
O=C1C(Cl)=C(N2CCOCC2)C(=O)N1c1ccccc1Cl	HIV RNase H inh-1 70 | HIV RNase H inh-2 inactive
CCOC(=O)Cn1cnc2sc3c(c2c1=O)CCC3	none
CC[C@@H](C)[C@H](NC(=O)C1CCN(C(=O)[C@@H](NS(=O)(=O)c2ccc(C)cc2)C(C)C)CC1)C(=O)O	none
CCSc1nc2cc(C(=O)OC)ccc2c(=O)n1CC	none
C/C=C/CSc1nc2c(c(=O)[nH]c(=O)n2C)n1C(C)C	none
COc1cc(-c2nn3c(-c4ccccn4)nnc3s2)cc(OC)c1OC	none
COc1ccccc1NS(=O)(=O)c1cc(C(=O)NCCN2CCOCC2)ccc1Cl	none
COc1cc2c(c(OC)c1)C(c1cccc(OC)c1OC)CC(=O)N2 (stereo not given)	none
COc1ccc(C(c2sc3nc(C)nn3c2O)N2CCc3ccccc3C2)cc1 (stereo not given)	HIV RNase H inh-1 79 | HIV RNase H inh-2 inactive
COc1ccc(C(=O)CSc2nc3nc(C)cc(C)c3c(=O)[nH]2)cc1OC	none
O=C(NCC1CCCO1)c1ccc2c(c1)C(=O)N(C1CCCCC1)C2=O (stereo not given)	none
COc1cccc(-c2nnc3sc(-c4ccccc4)nn23)c1	none
O=C(COC(=O)CCC(=O)c1ccc2c(c1)OCCO2)NCc1ccc2c(c1)OCO2	none
O=C(Nc1ccc2nc[nH]c2c1)c1ccco1	none
C=CCSc1nc2c(c(=O)[nH]c(=O)n2C)n1C/C=C(/C)Cl	none
CCCCNC(=O)Nc1ccnn1C1CCCCC1	none
c1coc(-c2nc3c4c5c(sc4ncn3n2)CCCC5)c1	none
O=C(Nc1sc2c(c1C(=O)O)CCC2)c1cccs1	none
O=C(CN1CCN(c2ncccn2)CC1)Nc1ccccc1-n1cccc1	none
Cc1cc(C)c2c(n1)nn1c(N3CCN(c4ccccc4C)CC3)cc(C)nc21	none
Cc1onc(-c2ccccc2Cl)c1C(=O)NCCn1c(C)cc2ccccc21	none
Cc1ccc(S(=O)(=O)N2CCCCC2)cc1C(=O)Nc1ncn[nH]1	none
C=CCN(CC=C)Cc1c[nH]c2ccccc12	none
COc1ccc(C2C=C(c3ccc(Cl)cc3)Nc3nc(NC(C)=O)nn32)cc1 (stereo not given)	HIV RNase H inh-1 56 | HIV RNase H inh-2 inactive
COc1nc(-c2ccccc2)ccc1-c1noc(-c2ccccc2)n1	none
COc1ccc(OC)c(-n2cnnn2)c1	none
CCC(CC)c1nc(NCCC(=O)O)c2ccccc2n1	HIV RNase H inh-1 76.2 | HIV RNase H inh-2 inactive
COc1cc(C(=O)OCC(=O)Nc2cc(C)on2)ccc1OCc1ccccc1Cl	HIV RNase H inh-1 51.7 | HIV RNase H inh-2 inactive
COc1ccc(CCNC(=O)c2cc(-c3cc(C)c(C)cc3O)n[nH]2)cc1OC	none
c1ccc(-n2ncc3c2ncn2nc(-c4ccco4)nc32)cc1	HIV RNase H inh-1 60 | HIV RNase H inh-2 68
COc1ccccc1-c1nnc(NC(=O)c2ccc(S(=O)(=O)N(C)C)cc2)o1	none
CCCCc1ccc(NC(=O)OC)cc1	none
O=C1CCCc2c1[nH]c1ccccc21	none
CCc1ccc(-c2cn(-c3nc(C)cc(C)n3)c(=N)o2)cc1	none
Cc1cc(C)n(-c2cc(-c3ccccc3)nc(C)n2)n1	none
Cc1cc(C2C(C#N)=C(N)SC(N)=C2C#N)c(C)s1	none
Cc1cc(NC(=O)c2cc(-c3ccco3)on2)n(-c2ccccc2)n1	none
Cc1ccc(OCc2nnc(NC(=O)Cc3cccs3)s2)cc1	HIV RNase H inh-1 62 | HIV RNase H inh-2 inconclusive
COC(=O)C1=C(C)N(c2cccc(C(C)=O)c2)C(=O)C1	none
COC(=O)c1ccc(OCC(=O)Nc2nn(-c3ccccc3)nc2C(N)=O)cc1	none
CCn1c(COc2ccccc2C)nnc1SCC(=O)CC(=O)Nc1ccccc1OC	none
CCCCCSc1nc2c(c(=O)[nH]c(=O)n2C)n1CC	HIV RNase H inh-1 72.8 | HIV RNase H inh-2 inactive
COc1ccc(-c2nnc3sc(-c4c(OC)cccc4OC)nn23)cc1	none
CCCn1nnnc1NC(=O)CSc1ccc(Cl)cc1	none
c1ccc(-c2nn3c(-c4ccncc4)nnc3s2)nc1	HIV RNase H inh-1 64 | HIV RNase H inh-2 inactive
O=C(Nc1ccc2nc(-c3ccco3)c(-c3ccco3)nc2c1)N1CCCCCC1	HIV RNase H inh-1 96.5 | HIV RNase H inh-2 52.7
